# Screens: PubChem BioAssay, National Center for Advancing Translational Sciences (NCATS)
# D1 ag: human D1 receptor agonism. P21728. HEK293 T-REx D1 cells, calcium flux, agonist mode. activation, % at 2 µM. 360,000 tested, 1% active; in the data active means activation above about 30%; further: 0% is about no effect
#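 Agonism was scored from calcium flux recorded over 180 s (1 read/s) after pintool compound addition, following a 10-cycle baseline. Cells were inducible force-coupled HEK293 TREx D1, plated overnight at 30 C and loaded with no-wash calcium dye.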
# D3 ag: activates the human D3 dopamine receptor; 410,000 tested, 0.58% active; max activation, %; AID 652048; D3R DiscoveRx beta-arrestin cells, luminescence, 90 min; in the data active means max activation above about 30%; further: 0% is about no effect
# Target sequence (P35462 whole entry, looked up): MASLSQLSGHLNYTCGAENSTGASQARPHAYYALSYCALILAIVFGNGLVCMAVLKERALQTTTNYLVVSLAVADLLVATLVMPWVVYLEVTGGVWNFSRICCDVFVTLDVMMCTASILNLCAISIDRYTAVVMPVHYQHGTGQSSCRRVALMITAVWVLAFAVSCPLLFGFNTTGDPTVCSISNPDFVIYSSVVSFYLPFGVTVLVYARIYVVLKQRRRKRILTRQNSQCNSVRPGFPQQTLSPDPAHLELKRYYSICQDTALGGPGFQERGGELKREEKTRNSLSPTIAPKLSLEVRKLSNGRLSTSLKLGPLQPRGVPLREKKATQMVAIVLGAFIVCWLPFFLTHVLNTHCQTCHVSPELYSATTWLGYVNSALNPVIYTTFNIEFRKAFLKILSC
#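 Cells at 1500/well, incubated overnight, then treated with pinned compounds (dopamine as control) for 90 min at 37 degrees C. DiscoveRx reagent added for 30 - 60 minutes at room temperature; luminescence read.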
# D1 antag: antagonists of human D1 dopamine receptor; P21728; AID 504652; activity change, negative = inhibition, % at 10 µM; HEK293 TREx D1 cells, calcium flux, dopamine EC80; stronger effect = lower value; 360,000 tested, 3.2% active; in the data active means activity change below about -30%; further: on the % scale 0 is the no-effect control and ±100 the full control effect
#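 Kinetic fluorescence of a calcium dye serves as the read-out. D1-expressing Hek293 Trex cells, induced overnight at 30 C, are exposed to compound for 180 s before an EC80 dopamine addition, then read 180 s further.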
# D1 PAM: potentiators of human D1 dopamine receptor; 360,000 tested, 0.036% active; potentiation, % at 10 µM; HEK293 TREx D1 cells, calcium flux, dopamine EC20 potentiation; AID 504651; P21728; in the data active means potentiation above about 30%; further: 0% is about no effect
# DRD3 antagonist: blocks the human D3 dopamine receptor. max response, negative = inhibition, %. P35462. D3R cells, DiscoveRx beta-arrestin luminescence, antagonist mode; stronger effect = lower value. AID 652054. 360,000 tested, 2.5% active; in the data active means max response below about -50%; inconclusive means no clear call, values can overlap the other calls; further: on the % scale 0 is the no-effect control and ±100 the full control effect
#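 Cells expressing the human receptor were seeded at 1500 cells/well, incubated overnight at 37 degrees C in 5% CO2, then exposed to library compounds with dopamine controls for 90 minutes at 37 degrees C before luminescent detection.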
# Starred values were filed as active, the others as inactive; ? = inconclusive; · = no result given; ! = a repeat was not active. In the library only some 6% were active in any assay of this set; here they are far more common.
SMILES,D1 ag,D3 ag,D1 antag,D1 PAM,DRD3 antagonist
Cn1nnc2cc(NC(=O)NCc3ccc4c(c3)OCO4)ccc21,8.4,-20.1,1.5,-0.1,-89.7*
O=C(Nc1ccc(CN2CCOCC2)cc1)c1ccco1,2.1,-10.3,-35.4*,-3.6,6.8
CN(CCCNC(=O)CCC(=O)N1CCOc2ccc(Cl)cc21)Cc1ccccc1,6.3,-11.1,-30.9*,-14.1,?
CN(C)/C=c1\sc2c(C#N)cc(C(=O)c3ccc(Br)cc3)n2c1=O,-0.7,8.2,-50.7*,-6.0,-5.9
COc1ccc(C(C)NC(=O)C2CCCC2)cc1OC (configuration not stated),8.4,-6.4,-47.6*,4.7,2.3
COc1ccc2c(C)cc(C)nc2n1,-0.3,0.0,-33.2*,0.1,2.7
CCOc1ccc(C(=O)NCC2CCCO2)cc1OCC (configuration not stated),1.7,0.3,-10.3,3.5,-8.1
CCOc1ccc(NC(=O)CC2C(=O)N(c3ccccc3)C(=O)N2Cc2cccc(OC)c2)cc1 (configuration not stated),0.3,3.0,4.4,-1.1,·
CN(C)CCCOC(=O)c1ccccc1Cl,2.3,-4.2,-10.9,5.0,?
CCCCn1c(O)c(/C=C/C=C/C=Nc2ccccc2)sc1=S,1.9,-2.0,-31.0*,-3.7,-18.8
COc1ccc(C(=O)c2cn(Cc3ccc(F)cc3)c3ccc(C)cc3c2=O)cc1,3.4,5.8,-5.6,7.5,·
Cc1cc2c(s1)c1cnn(Cc3ccc(Br)cc3)c(=O)c1n2C,1.0,·,4.8,3.4,·
Cc1ccc(S(=O)(=O)NCCSCc2ccccc2)cc1,4.4,-2.9,-30.0*,-1.6,6.8
Cc1c(OCC(=O)N[C@@H](Cc2ccccc2)C(=O)O)ccc2c3c(c(=O)oc12)CCC3,1.0,-9.1,-4.1,-4.2,44.4
O=C(CCCCn1c(=O)c2ccccc2n(Cc2ccccc2F)c1=O)NCc1ccc2c(c1)OCO2,2.2,2.4,4.4,0.9,·
CC(=O)Nc1ccccc1-c1nc2ccccc2n(C(C)C(=O)Nc2ccccc2C(F)(F)F)c1=O (configuration not stated),1.9,-12.5,-8.4,0.2,·
CN(CCOc1ccc(Cl)cc1)C(=O)c1cc(-c2ccco2)nc2ccccc12,2.8,42.0*,-13.8,-7.2,17.1
CCCNC(=O)NS(=O)(=O)c1cnccc1Sc1ccc(Cl)c(Cl)c1,1.9,9.9,-16.1,0.5,-53.4*
CCCCC(c1nnnn1CCOC)N1CCN(CC)CC1 (configuration not stated),0.1,-14.2,-3.6,-3.1,-68.0*
O=C(CSc1nnnn1-c1ccc(O)cc1)c1cc2ccccc2o1,32.3*,-0.1,-24.6,-3.8,0.0
COCCN(CCOC)S(=O)(=O)c1ccc(C(=O)NC2CCN(Cc3ccccc3)CC2)cc1,0.3,-3.8,28.0,6.8,12.3
CCCN1C(=O)C(Cc2nc3ccccc3c(=O)n2-c2ccc(OC)cc2)c2cc(C)ccc21 (configuration not stated),1.9,2.3,6.1,-0.9,·
CC1CCCN(CC(=O)Nc2ccc(S(=O)(=O)N3C(C)CCCC3C)cc2)C1 (configuration not stated),·,-1.8,·,·,-51.0*
Cc1ccc(C)c(NC(=S)NCc2ccccc2)c1,1.8,-8.2,-36.3*,-7.6,-0.9
O=C(OCC(=O)N1CCN(c2ccccc2)CC1)c1cccc([N+](=O)[O-])c1,2.2,-6.4,-14.1,-2.3,-24.7
SMILES,D1 ag,D3 ag,D1 antag,D1 PAM,DRD3 antagonist
COc1cccc(CNS(=O)(=O)c2cc3c(cc2Cl)NC(=O)CO3)c1,2.1,4.8,-16.2,0.5,-9.1
O=C(O)CSCCC(=O)Nc1ccc(F)cc1,2.4,40.7*,-0.3,-0.5,-18.1
Cc1cccc(NC(=O)C2CCCN(S(=O)(=O)c3cccc4nonc34)C2)c1 (configuration not stated),3.6,2.4,-5.2,-5.0,-1.9
CCCCc1nc2cc(C(=O)N3CCCCC3COC)ccc2o1 (configuration not stated),1.0,1.8,-30.8*,-7.1,16.0
Cc1ccc(C2(O)CCN(CCCC(=O)c3ccc(F)cc3)CC2)cc1,·,-26.9,·,·,·
Cc1c(C(=O)N(C)C)sc2c1c(=O)n(-c1ccc(Cl)c(Cl)c1)c(=O)n2CC(=O)N1CCCCC1C (configuration not stated),-0.2,1.1,-0.1,4.8,·
O=C(Nc1ccc(Br)cc1)/C(=C/c1cccc([N+](=O)[O-])c1)NC(=O)C1CCCCC1,0.8,-8.8,-4.1,-1.4,-63.5*
COc1ccc(-c2nc(C)c(CCNC(=O)c3cc(OC)c(OC)c(OC)c3)s2)cc1OC,0.4,6.9,-8.0,1.9,·
O=C(Nc1ccc(Cl)cc1)N1CCC(c2nc(-c3ccc(F)cc3)no2)CC1,21.4,-7.7,-49.9*,-9.1,17.5
CN1CCN(CCCOc2ccc(-c3ccccc3)cc2)CC1,18.1,-8.9,-32.9*,-1.1,-14.5
Cc1ccc(-c2noc(CCC(=O)N3CCN(c4cc(C)ccc4C)CC3)n2)cc1,·,5.9,·,·,53.1
O=C1C(=O)c2c(ccc3ccccc23)-c2ccccc21,·,-13.9,·,·,-53.5*
COCCn1c(C)cc(C2=NNC(=Nc3ccccc3F)SC2)c1C,0.0,-3.3,-4.4,0.1,-6.9
O=c1cc(-c2ccc(O)c(O)c2)oc2cc(O)cc(O)c12,7.8,42.5*,23.1,3.6,55.1
CCOc1ccc(NC(=O)c2cn(C)c(=O)c3cc(OC)c(OC)cc23)cc1,-2.5,3.8,8.4,0.1,·
CC(=O)/C(=N\Nc1ccccc1Cl)Sc1nnc(-c2ccccc2)n1-c1ccccc1,2.4,-7.6,7.2,-0.2,0.0
CCOC(=O)CN(C(=O)CSc1nnc2c(n1)[nH]c1ccc(F)cc12)c1ccccc1,0.4,-9.9,-3.2,-8.9,-59.9*
Cc1cc(C)n2nc(NCc3cccc(Br)c3)nc2n1,0.3,4.6,15.5,-7.8,?
CCN1CCN(C(CCc2ccccc2)C(=O)NC2CCCCC2)CC1 (configuration not stated),·,-13.8,·,·,-72.7*
CNC(=S)N1N=C(c2ccc(C)cc2)CC1c1ccc(OC)cc1 (configuration not stated),-0.9,-8.3,-40.3*,-1.3,0.3
O=C(Nc1ccc(CN2CCOCC2)cc1)c1ccc(Cl)cc1,12.0,-3.3,6.8,3.5,-7.2
NC(=O)C[n+]1cccc(CNC(=O)c2ccc(OC(F)F)cc2)c1,1.2,-0.4,-30.3*,4.3,9.1
Cc1cc(C)cc(NC(=O)C2CCN(c3cc(C)nc4c(-c5ccc(Cl)cc5)c(C)nn34)CC2)c1,0.5,2.5,6.0,1.8,·
Clc1ccc(-c2c(C3=NCCCN3)nnn2-c2ccc(Cl)cc2)cc1,10.5,-0.8,-38.9*,-6.2,2.0
